Compound activity from PubChem.
Hits are enriched below; roughly 3.1% of the tested compounds scored in any of these assays.
NadD inh: blocks S. aureus nicotinate mononucleotide adenylyltransferase; inhibition, % at 20 µM; hit rate 0.78% among 360,000; purified NadD enzyme, colorimetric absorbance read-out; in the data active means inhibition above about 26%
Mot1-301 SUMO: SUMOylation pathway inhibition by Mot1-301 growth rescue; hit rate 1% among 320,000; S. cerevisiae Mot1-301 growth rescue, ATP luminescence, 38.5C; percent above DMSO median, 100 means doubled; growth rescue, % at 18.8 µM;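 active means every valid replicate shows activation above 250% relative to neutral control wells; inactive means the rest, any valid replicate at or below 250%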;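 further: OY570 slx delta 5 strain wells were the positive control but not used for scaling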
Calb FLC: affects C. albicans growth with fluconazole; C. albicans CaCi-2 (fluconazole-resistant clinical isolate) + fluconazole, Alamar Blue growth, 48 h; growth inhibition, % (concentration not given with the values); hit rate 0.57% among 300,000; AID 1979;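 active means growth inhibition above about 58% in most replicates, limit read from the data, passing the limit was not always enough; inconclusive means exactly half the replicates above a set limit; inactive means most replicates below a set limit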;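 further: all wells also contain fluconazole at 8 µg/ml as a sub-toxic cotreatment; 0% = median of DMSO wells and 100% = median of geldanamycin control wells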
ATG4B inhibitor: inhibitors of human ATG4B cysteine protease; hit rate 0.51% among 340,000; Q9Y4P1; ATG4B cleavage of LC3-PLA2, NBD-HPC fluorescence, 1 h; inhibition, % at 8.33 µM; AID 504462; in the data active means inhibition above about 40%
Target sequence (Q9Y4P1 whole entry, looked up): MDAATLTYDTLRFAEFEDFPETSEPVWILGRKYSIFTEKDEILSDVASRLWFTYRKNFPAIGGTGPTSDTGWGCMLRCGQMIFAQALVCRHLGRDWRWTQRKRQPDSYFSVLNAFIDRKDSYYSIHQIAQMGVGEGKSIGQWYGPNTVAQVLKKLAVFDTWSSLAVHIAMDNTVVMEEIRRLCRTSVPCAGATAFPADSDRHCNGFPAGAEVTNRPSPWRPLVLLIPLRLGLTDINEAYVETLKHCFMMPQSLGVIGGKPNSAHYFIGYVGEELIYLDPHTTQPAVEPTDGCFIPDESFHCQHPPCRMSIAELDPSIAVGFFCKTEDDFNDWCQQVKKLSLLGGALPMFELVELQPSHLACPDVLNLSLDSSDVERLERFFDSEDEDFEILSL
FAS-TE inh: blocks the thioesterase domain of human fatty acid synthase. P49327. recombinant FAS-TE, OMFH fluorogenic substrate, fluorescence endpoint. inhibition, % at 15 µM. hit rate 0.67% among 360,000. AID 602261;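 active means compounds whose normalised, plate-corrected inhibition of enzyme fluorescence in the single-dose primary screen is 50% or more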;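 further: 0% = DMSO with enzyme and 100% = substrate without enzyme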
ATG4B confirm: ATG4B (human) inhibition, single-dose confirmed; shares compounds with ATG4B inhibitor; ATG4B protease fluorescent substrate cleavage assay; inhibition, % at 8.33 µM; hit rate 92% among 320; in the data active means inhibition above about 39%
PLA2 ctr: PLA2 (human) inhibition in ATG4B counter-screen. shares compounds with ATG4B inhibitor. purified PLA2, NBD-C6-HPC fluorescence, 45 min. inhibition, % at 8.33 µM. hit rate 66% among 1,600. AID 588402; in the data active means inhibition above about 50%
Target sequence (P04054 whole entry, looked up): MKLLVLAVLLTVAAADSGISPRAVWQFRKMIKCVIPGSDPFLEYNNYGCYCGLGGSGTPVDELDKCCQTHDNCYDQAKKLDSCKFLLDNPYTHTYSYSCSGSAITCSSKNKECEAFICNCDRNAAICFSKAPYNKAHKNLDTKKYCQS
* marks the source's active call; other numbers are inactive results; ? = inconclusive; . = no result given.

SMILES | NadD inh | Mot1-301 SUMO | Calb FLC | ATG4B inhibitor | FAS-TE inh | PLA2 ctr | others
CC1(c2nc3ccccc3[nH]2)c2ccccc2C(=O)N1Cc1ccccn1 (stereo not given) | 3 | . | . | . | -8 | .
COc1ccc(S(=O)(=O)N(C)C[C@H]2Oc3c(NS(=O)(=O)c4cn(C)cn4)cccc3C(=O)N([C@H](C)CO)C[C@@H]2C)cc1 | -5 | -17 | . | -14 | -1 | .
O=C(O)c1ccccc1NS(=O)(=O)c1ccc(NNC(=S)Nc2ccc(OC(F)F)cc2)c([N+](=O)[O-])c1 | 16 | . | 24 | 51* | 4 | 64*
S=C(Nc1ccc(Cl)cc1Cl)Nc1ccccc1Oc1ccccc1 | -2 | 0 | -3 | 72* | 18 | 79*
CCc1nc(SCC(=O)N2CCN(C(=O)c3ccco3)CC2)c2c3c(sc2n1)CCCC3 | 0 | -10 | -2 | 44* | 7 | 64*
Cc1cccc(C)c1N1CCN(C(=O)Nc2ccc3c(c2)OCCO3)CC1 | 0 | 24 | -1 | 44* | 16 | 63*
COc1ccc(OCc2nnc(SCC(=O)Nc3nnc(C4CC4)s3)n2C)cc1 | -1 | 8 | 9 | 3 | -1 | .
Cc1cc2occ(CC(=O)N(C)CC(=O)Nc3ccccc3Cl)c2cc1C | -5 | 8 | -2 | -6 | 5 | .
O=C1/C(=C/c2c[nH]c3ccccc23)CCC/C1=C\c1c[nH]c2ccccc12 | 20 | 15 | 3 | 75* | 2 | 75*
Cc1nc2c(C#N)c[nH]n2c(=O)c1CCO | -9 | 4 | 21 | -2 | -3 | .
COc1ccc(C)cc1S(=O)(=O)N(CC(=O)Nc1cccc([N+](=O)[O-])c1)c1ccccc1 | 7 | 54 | 4 | 84* | 36 | 90*
Cc1ccc(C)c(CSc2nnc(-c3cccs3)n2Cc2ccco2)c1 | 2 | -17 | 58 | 83* | 12 | 77*
Cc1ccc(S(=O)(=O)n2c(C)nc3cc(C)ccc32)cc1 | 3 | -5 | -15 | -3 | -5 | .
NC(=O)c1ccc(N2CCCCCC2)c([N+](=O)[O-])c1 | 2 | 1 | -1 | 68* | -4 | 70*
Cc1ccc(Nc2ccc(C(N)=O)cc2[N+](=O)[O-])cc1C | -6 | 6 | -36 | 65* | 2 | 65*
Cc1ccc(S(=O)(=O)N2CCN(C(=O)Cn3nc(C)c([N+](=O)[O-])c3C)CC2)cc1 | -2 | -10 | . | -6 | 0 | .
CC(=O)Nc1ccc(C=NNc2ccc([N+](=O)[O-])cc2S(=O)(=O)Nc2ccccc2C(=O)O)cc1 | 14 | -14 | . | 34 | 42 | .
O=C(CCCN1C(=O)/C(=C/c2ccccc2Cl)SC1=S)Nc1cccnc1 | -4 | 8 | 52 | 12 | 44 | .
Nc1nnc(Cc2ccc(Cl)cc2Cl)s1 | -1 | -13 | -2 | 71* | -5 | 76*
Cc1ccc(-n2c(SCC(=O)N/N=C/c3c(C)nn(-c4ccccc4)c3C)nc3ccccc3c2=O)cc1 | 22 | -9 | -5 | 40* | -1 | -4 | ATG4B confirm=78*
O=C(COC(=O)CNS(=O)(=O)c1cccc(Br)c1)NC(=O)Nc1ccc2c(c1)OCCO2 | -1 | -16 | . | -9 | -7 | .
Cc1ccc(C(=O)NNC(=O)CCCN2C(=O)/C(=C/c3ccccc3Cl)SC2=S)cc1 | 9 | 6 | 2 | 34 | 13 | .
Cc1ccc2c(c1)c1c(n2C)C(C(N)=O)CCC1 (stereo not given) | 1 | -11 | -18 | 62* | -6 | 69*
O=C(NCc1cccc(C(F)(F)F)c1)c1csc([C@@H]2O[C@H](CO)[C@H](O)[C@H](O)[C@H]2O)n1 | 1 | . | . | . | -9 | .
Fc1ccc2[nH]c3c(NCc4ccccc4)ncnc3c2c1 | -1 | -11 | 0 | 50* | 3 | 65*
SMILES | NadD inh | Mot1-301 SUMO | Calb FLC | ATG4B inhibitor | FAS-TE inh | PLA2 ctr | others
CC#CCN1c2ccccc2[C@]23C[C@@H](C(=O)OC)N(C(=O)NC4CCCCC4)C2=NC(C(=O)OC)=C(C(=O)OC)[C@H]13 | 0 | 4 | 13 | -7 | 30 | .
Cc1ccc2c(c1)C(c1ccccc1)N(C(=O)c1ccccc1)CC(=O)N2 (stereo not given) | -5 | -24 | 6 | 7 | -1 | .
Cc1ccc(C(=O)N2CCN(S(=O)(=O)N3CCCCC3)CC2)cc1 | -6 | -9 | -4 | 3 | -4 | .
O=C1NC(=Nc2ccccc2)S/C1=C\C=C\c1ccco1 | 29 | 5 | -1 | 32 | 8 | .
COc1cccc(C(=O)OCC(=O)N2CCc3ccccc3C2)c1OC | 0 | -16 | . | -15 | 1 | .
CCOc1ccccc1N1CC(C(=O)Nc2c(C)n(C)n(-c3ccccc3)c2=O)CC1=O (stereo not given) | 2 | 12 | 13 | -6 | -11 | .
CC1(Cc2ccc(C(F)(F)F)o2)C(=O)Nc2cc(-c3ccc(F)cc3F)ccc21 (stereo not given) | -11 | . | . | . | 27 | .
S=C(NCCSCc1ccc(Cl)c(Cl)c1)Nc1ccccc1 | -5 | -10 | -13 | 41* | 30 | 45 | ATG4B confirm=64*
O=[N+]([O-])c1cc(S(=O)(=O)O)cc([N+](=O)[O-])c1NN(c1ccccc1)c1ccccc1 | -2 | 9 | -3 | 3 | 28 | .
O=C1/C(=C\c2cccc(O)c2O)SC(=S)N1Cc1ccccc1 | 3 | 51 | 3 | 74* | 27 | 89*
O=C(CSc1ncnc2sc3c(c12)CCCC3)c1ccco1 | 8 | 24 | -1 | 41* | 13 | 51*
COc1ccccc1N(C)C(=O)c1cc(S(=O)(=O)N2CCCC2)cn1C | 4 | -18 | -3 | -3 | -5 | .
COc1ccc(-n2c(C)n[nH]c2=O)cc1 | 7 | -4 | -4 | -6 | -8 | .
COc1ccccc1OCCCOc1ccc(/C=C2\SC(=O)NC2=O)cc1OC | 7 | 249 | 2 | -3 | 12 | .
O=C(NC1(Cc2ccccc2)CCN(CCCc2ccccc2)C1=O)c1ccccc1 (stereo not given) | -1 | 11 | . | 4 | 21 | .
O=C(O)c1ccccc1NC(c1ccccc1)c1ccc(Cl)cc1 (stereo not given) | 4 | 6 | 55 | 85* | 6 | 87*
Cc1nnc(NC(=O)CC23CC4CC(CC(C4)C2)C3)s1 | 7 | 18 | 2 | 0 | 1 | .
COc1ccc(-c2nc(CS(=O)(=O)CC(=O)NCc3ccccc3Br)c(C)o2)cc1 | 1 | 8 | 4 | 84* | 16 | 92*
CCOC(=O)C1=C(c2ccccc2)NC(N)=NC1c1ccc(OCc2ccc(C(=O)OC)cc2)cc1 (stereo not given) | 13 | 1 | -18 | 46* | -140 | 53*
FC(F)Sc1ccc(NC(=S)NC(c2ccccc2)c2ccccc2)cc1 | -8 | -14 | -10 | -3 | 33 | .
O=C(Nc1nc(COc2ccccc2)cs1)c1ccccc1F | -8 | -1 | 4 | 54* | 0 | 33
N=C1/C(=C\c2ccc(OC(=O)c3ccccc3)cc2)C(=O)N=C2SC(N3CCOCC3)=NN12 | 18 | 12 | -3 | 57* | 2 | 76*
